The values below come from PubChem BioAssay (EPA / NIEHS).

Results filed as inconclusive are left out. A structure can be active in one record and inactive in another. Activity calls are given as the source filed them. The calls were made as follows, unless noted: active = hit-call score of the fitted dose curve at least 0.9, where 1 is the maximum; inactive = score below 0.9.

The nature of test [1]: BSK_3C_TissueFactor: BioMAP Diversity Plus: 3C Assay for Tissue Factor Biomarker Activity (AID 2282997). The settings on record: BioMAP 3C HUVEC, tissue factor biomarker readout; actives raise or lower the signal. The gist of the method:
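In this endothelial system, HUVEC are treated for 24 h and Tissue Factor is assessed by ELISA, normalised to DMSO.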

A short description of test [2]: BSK_3C_uPAR: BioMAP Diversity Plus: 3C Assay for Urokinase-type plasminogen activator receptor (uPAR) Biomarker Activity (AID 2282998). The conditions noted are these: BioMAP 3C HUVEC, uPAR biomarker ELISA; actives raise or lower the signal. The essentials: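 Cell-surface uPAR on HUVEC (3C system) read by ELISA at 24 h post-treatment, with DMSO as baseline and fitting in both directions. Parallel cultures stained with SRB to flag overt cytotoxicity.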
On the technique in general: An ELISA detects its analyte on a solid surface through an enzyme-linked reagent.

Test [3] is described as follows: BSK_3C_VCAM1: BioMAP Diversity Plus: 3C Assay for Vascular cell adhesion molecule 1 (VCAM1) Biomarker Activity (AID 2282999). The settings on record: BioMAP 3C HUVEC, VCAM1 ELISA, cytokine-stimulated; actives raise or lower the signal. The gist of the method: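 Activity fitted in both directions relative to DMSO, with ELISA measurement of the surface marker on primary HUVEC (3C) at 24 h post-treatment; parallel SRB staining (0.1% SRB, TCA-fixed, 560 nm) flagged overt cytotoxicity.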

Test [4] in a line: BSK_4H_Eotaxin3: BioMAP Diversity Plus: 4H Assay for Eotaxin 3 Biomarker Activity (AID 2283000).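 As to outcome: CCL26 protein level quantified by ELISA in parallel with SRB cytotoxicity check.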 The conditions noted are these: primary human endothelial cells (HUVEC); actives raise or lower the signal. The essentials:
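ELISA quantitation of CCL26 (Eotaxin-3) protein from chemically dosed human vascular endothelial cells at 24 h; increases and decreases both scored relative to DMSO-treated baseline.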

Read-out in test [5]: Intercellular Adhesion Molecule 1 (ICAM1), ICAM1 (gene 3383)
In words: BSK_3C_ICAM1: BioMAP Diversity Plus: 3C Assay for Intercellular Adhesion Molecule 1 (ICAM1) Biomarker Activity (AID 2283003). The settings on record: primary human endothelial cells (HUVEC); actives raise or lower the signal. The essentials:
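ELISA readout of ICAM1 in human umbilical vein endothelial cells in the 3C system, taken 24 h post-dose. Gain or loss of signal versus DMSO was fitted in both directions, with SRB total-protein staining run in parallel.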

The nature of test [6]: BSK_3C_Proliferation: Cell Proliferation Assessment in the BioMAP Diversity Plus: 3C Assay (AID 2283006).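 As to AC50: potency may reflect either rise or fall in cell number versus DMSO.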 The conditions noted are these: primary human endothelial cells (HUVEC). The essentials:
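Proliferation as total protein: sulforhodamine B (0.1%) stain of TCA-fixed subconfluent human umbilical vein endothelial cells, absorbance 560 nm, 48 h after dosing. Activity fitted in both directions against DMSO baseline.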

Read-out in test [7]: E-selectin (Homo sapiens) (UniProt P16581)
In words: BSK_3C_Eselectin: BioMAP Diversity Plus: 3C Assay for Eselectin Biomarker Activity (AID 2283015).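 As to outcome: cell surface E-selectin protein quantified by ELISA 24 h after dosing.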 The settings on record: primary human endothelial cells (HUVEC); actives raise or lower the signal. The essentials: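 Endpoint derived by bidirectional fitting against DMSO vehicle; signal is ELISA-detected E-selectin from primary HUVEC at 24 h post-dosing, with parallel SRB staining (0.1% SRB, 560 nm) flagging cytotoxicity.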

Read-out in test [8]: Interleukin-1 alpha (IL1a), IL1A (gene 3552)
Nature of the test: BSK_BE3C_IL1a: BioMAP Diversity Plus: BE3C Assay for Interleukin-1 alpha (IL1a) Biomarker Activity (AID 2283016). The conditions noted are these: primary human bronchial epithelial cells; actives raise or lower the signal. The gist of the method: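 IL-1a measured by ELISA after 24 h treatment of human primary bronchial epithelial cells, with gain or loss of signal fitted versus DMSO. Parallel cultures stained with SRB gauge overt cytotoxicity.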

Read-out in test [9]: Monocyte Chemoattractant Protein-1 (MCP1), CCL2 (gene 6347)
Nature of the test: BSK_3C_MCP1: BioMAP Diversity Plus: 3C Assay for Monocyte Chemoattractant Protein-1 (MCP1) Biomarker Activity (AID 2283017). The conditions noted are these: primary human endothelial cells (HUVEC); actives raise or lower the signal. The essentials:
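Using human vascular primary endothelium, researchers measured MCP-1 by ELISA 24 h after treatment, with DMSO serving as negative control for bidirectional fitting.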

Read-out in test [10]: Monocyte Chemoattractant Protein-1 (MCP1), CCL2 (gene 6347)
Nature of the test: BSK_4H_MCP1: BioMAP Diversity Plus: 4H Assay for Monocyte Chemoattractant Protein-1 (MCP1) Biomarker Activity (AID 2283018). The conditions noted are these: primary human endothelial cells (HUVEC); actives raise or lower the signal. The essentials:
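ELISA of MCP-1 (CCL2) 24 h after chemical dosing of HUVEC in the BioMAP 4H system. Gain or loss versus DMSO fitted; parallel SRB staining (560 nm) tracked overt cytotoxicity.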

Read-out in test [11]: Interleukin-8 (IL8), CXCL8 (gene 3576)
In words: BSK_3C_IL8: BioMAP Diversity Plus: 3C Assay for Interleukin-8 (IL8) Biomarker Activity (AID 2283020). The conditions noted are these: primary human endothelial cells (HUVEC); actives raise or lower the signal. The gist of the method: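 IL-8 was measured by ELISA in HUVEC cultures 24 h after chemical dosing, with gain or loss of signal fitted relative to DMSO. Parallel SRB total-protein staining tracked overt cytotoxicity.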

Read-out in test [12]: Monokine induced gamma interferon (MIG), CXCL9 (gene 4283)
In words: BSK_3C_MIG: BioMAP Diversity Plus: 3C Assay for Monokine induced gamma interferon (MIG) Biomarker Activity (AID 2283021).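 As to AC50: MIG protein level measured by immunoassay in the treated endothelial cultures.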 The conditions noted are these: primary human endothelial cells (HUVEC); actives raise or lower the signal. The gist of the method:
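ELISA measurement of MIG in human umbilical vein endothelial cells 24 h after treatment. Cytotoxicity tracked by SRB staining in parallel cultures; gain or loss of signal fitted relative to DMSO.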

Test [13] can be described thus: BSK_3C_SRB: Viability Assessment in the BioMAP Diversity Plus: 3C Assay (AID 2283023).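 Also: cells read 24 h after compound dosing; fitted both ways against DMSO so a hit may be signal rise or drop.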 The settings on record: primary human endothelial cells (HUVEC). The essentials: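 Overt cytotoxicity is gauged in parallel confluent HUVEC cultures by SRB total-protein staining at the time of biomarker measurement, 24 h after dosing. Gain or loss of signal is fitted versus DMSO.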

Read-out in test [14]: Matrix Metallopeptidase 1 (MMP1), MMP1 (gene 4312)
In words: BSK_hDFCGF_MMP1: BioMAP Diversity Plus: hDFCGF Assay for Matrix Metallopeptidase 1 (MMP1) Biomarker Activity (AID 2283064). The settings on record: primary human foreskin fibroblasts; actives raise or lower the signal. The essentials:
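MMP1 levels quantified by ELISA 24 h after dosing human dermal fibroblast cultures, with parallel SRB total-protein staining for overt cytotoxicity. Data fitted in both directions against DMSO baseline.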

Read-out in test [15]: E-selectin (Homo sapiens) (UniProt P16581)
Nature of the test: BSK_SAg_Eselectin: BioMAP Diversity Plus: SAg Assay for Eselectin Biomarker Activity (AID 2283091). The settings on record: primary human HUVEC with PBMC; actives raise or lower the signal. The gist of the method:
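Endpoint values derive from bidirectional fitting relative to DMSO, using ELISA-measured E-selectin in a human vascular co-culture (umbilical vein endothelium plus PBMC) sampled 24 h after dosing.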

The nature of test [16]: BSK_SAg_PBMCCytotoxicity: PBMC Cytotoxicity Assessment in the BioMAP Diversity Plus: SAg Assay (AID 2283093).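 Also: PBMC viability measured as Alamar Blue reduction fluorescence at 546/580 nm; fitted both ways against DMSO so a hit may be loss or gain of signal.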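 As to AC50: PBMC superantigen activated with SEB plus TSST-1 one hour after compound addition.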 The settings on record: primary human HUVEC with PBMC. The gist of the method: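 Alamar Blue reduction (6 h, ex/em 546/580 nm) read after 90 h culture of PBMC pre-dosed 1 h then stimulated with SEB plus TSST-1, 20 ng/mL each. Gain or loss of signal fitted relative to DMSO.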

Read-out in test [17]: Interleukin-8 (IL8), CXCL8 (gene 3576)
In words: BSK_SAg_IL8: BioMAP Diversity Plus: SAg Assay for Interleukin-8 (IL8) Biomarker Activity (AID 2283094). The conditions noted are these: primary human HUVEC with PBMC; actives raise or lower the signal. The essentials:
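ELISA readout of IL-8 from a superantigen-activated endothelial/PBMC primary human co-culture, taken 24 h post-dosing and fitted in both directions against DMSO; parallel SRB total-protein staining flags overt cytotoxicity.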

Test [18] addresses human Retinoic Acid Receptor beta (RARb), RARB (gene 5915) (UniProt P10826). In words: ATG_RARb_TRANS: Attagene TRANS-FACTORIAL HepG2 Assay for human Retinoic Acid Receptor beta (AID 2283004; active = hit-call score of the fitted dose curve at least 0.9, where 1 is the maximum). The essentials: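 Fluorescent capillary-electrophoresis detection of GAL4-UAS reporter mRNA defines the endpoint, with induction over DMSO-treated wells scored as activity. Transiently transfected human hepatoma HepG2 cells expressing exogenous NR–Gal4 proteins are exposed to test chemicals for 24 h.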

Test [19] deals with Peroxisome proliferator-activated receptor gamma (Homo sapiens) (UniProt P37231). In words: OT_PPARg_PPARgSRC1_0480: Odyssey Thera (OT) 8-hour Protein-Complementation Assay for Peroxisome Proliferator-activated Receptor Gamma / SRC-1 Co-activator (AID 2283387; active = hit-call score of the fitted dose curve at least 0.9, where 1 is the maximum;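 also: nuclear to cytoplasmic split Venus YFP fluorescence ratio reporting PPARg SRC-1 interaction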). The gist of the method: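 Read-out: 488 nm N/C fluorescence ratio from complemented Venus YFP fragments, ≥350 cells per image, gain-of-signal fitted against DMSO baseline. Fusions of PPARg/SRC-1 with IFP1/IFP2 expressed transiently in HEK293T; compounds applied 8 h.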
Sequence of Peroxisome proliferator-activated receptor gamma (Homo sapiens) (P37231 whole entry, looked up, the tested form may be a part): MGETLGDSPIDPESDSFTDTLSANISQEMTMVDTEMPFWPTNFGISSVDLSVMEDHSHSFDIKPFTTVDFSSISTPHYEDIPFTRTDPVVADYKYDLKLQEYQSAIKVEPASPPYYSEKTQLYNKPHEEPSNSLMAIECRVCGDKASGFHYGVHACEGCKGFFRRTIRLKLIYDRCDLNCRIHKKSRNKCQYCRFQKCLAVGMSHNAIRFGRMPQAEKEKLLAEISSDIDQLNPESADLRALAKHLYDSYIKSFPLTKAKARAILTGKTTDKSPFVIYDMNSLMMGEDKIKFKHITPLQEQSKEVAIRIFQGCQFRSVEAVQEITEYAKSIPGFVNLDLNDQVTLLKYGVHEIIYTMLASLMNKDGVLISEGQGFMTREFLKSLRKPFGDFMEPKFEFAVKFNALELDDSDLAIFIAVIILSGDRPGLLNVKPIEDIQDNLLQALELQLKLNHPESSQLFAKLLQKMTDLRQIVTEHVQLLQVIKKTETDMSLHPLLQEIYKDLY

The target is the same in test [20]. In words: OT_PPARg_PPARgSRC1_1440: Odyssey Thera (OT) 24-hour Protein-Complementation Assay for Peroxisome Proliferator-activated Receptor Gamma/ SRC-1 Co-activator (AID 2283388; active = hit-call score of the fitted dose curve at least 0.9, where 1 is the maximum;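 also: nuclear to cytoplasmic ratio of reconstituted Venus YFP fluorescence in fixed imaged cells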). The essentials: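 Cells carrying the PPARg/SRC-1 fragment-complementation reporter receive compound for 24 hours, are fixed and counterstained with Draq5, then imaged. Increased nuclear relative to cytoplasmic YFP fluorescence above DMSO baseline indicates binding activity.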

Sequence of human Retinoic Acid Receptor beta (RARb), RARB (gene 5915) (P10826 whole entry, looked up, the tested form may be a part): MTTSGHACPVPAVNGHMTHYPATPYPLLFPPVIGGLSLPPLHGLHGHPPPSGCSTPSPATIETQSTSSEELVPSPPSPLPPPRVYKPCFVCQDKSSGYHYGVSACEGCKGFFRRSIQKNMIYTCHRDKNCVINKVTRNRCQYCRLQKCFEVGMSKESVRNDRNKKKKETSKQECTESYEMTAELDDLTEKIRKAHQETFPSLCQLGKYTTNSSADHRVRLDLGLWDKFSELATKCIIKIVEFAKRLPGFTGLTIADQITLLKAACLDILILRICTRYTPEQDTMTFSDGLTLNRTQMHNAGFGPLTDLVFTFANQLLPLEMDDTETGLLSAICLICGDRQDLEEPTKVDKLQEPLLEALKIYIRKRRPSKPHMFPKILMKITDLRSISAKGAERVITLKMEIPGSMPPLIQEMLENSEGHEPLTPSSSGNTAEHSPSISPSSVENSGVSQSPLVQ
Sequence of E-selectin (Homo sapiens) (P16581 whole entry, looked up): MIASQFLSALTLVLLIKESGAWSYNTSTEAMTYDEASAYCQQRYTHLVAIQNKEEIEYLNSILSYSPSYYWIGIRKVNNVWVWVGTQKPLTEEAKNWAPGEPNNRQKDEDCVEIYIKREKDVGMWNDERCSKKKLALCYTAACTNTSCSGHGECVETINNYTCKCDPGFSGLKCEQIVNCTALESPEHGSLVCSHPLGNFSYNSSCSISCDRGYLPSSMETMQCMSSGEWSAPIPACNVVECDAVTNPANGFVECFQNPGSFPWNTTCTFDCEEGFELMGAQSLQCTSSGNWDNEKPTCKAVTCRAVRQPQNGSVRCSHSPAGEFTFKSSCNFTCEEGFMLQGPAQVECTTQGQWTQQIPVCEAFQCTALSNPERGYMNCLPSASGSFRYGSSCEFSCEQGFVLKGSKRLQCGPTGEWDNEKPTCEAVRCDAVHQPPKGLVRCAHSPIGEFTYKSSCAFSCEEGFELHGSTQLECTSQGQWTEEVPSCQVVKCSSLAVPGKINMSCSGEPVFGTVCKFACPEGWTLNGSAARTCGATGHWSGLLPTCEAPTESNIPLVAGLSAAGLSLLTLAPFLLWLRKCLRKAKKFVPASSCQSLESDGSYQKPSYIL

`CCCCCCCCCC/C=C/C1CC(=O)OC1=O` (configuration not stated): the result in test [1], in [2], in test [3], in test [4], in test [5] and in [6] was inactive. Further, the outcome in test [7], in test [9], in [10], in [11], in test [12] and in test [13] was inactive. The result in [14], in test [15], in [16] and in test [17] was inactive. The AC50 (usually the concentration at which the activity in the assay is half-maximal) in test [8] is 20 µM (active).
Regarding `CN(C)Cc1cc(C(C)(C)C)c(O)c(C(C)(C)C)c1`, the result in test [1], in test [2], in test [3], in [4], in test [5] and in [6] was inactive. Further, the outcome in test [7], in [8], in test [9], in [10], in [11] and in [12] was inactive. For the same molecule, the result in test [13], in [14], in test [15], in test [16] and in test [17] was inactive. Further, the AC50 in test [14] is 20 µM (active); in test [15], 20 µM (active); in [16] it was 28.7 µM (active); in test [17], 20 µM (active).
For the molecule `CC(=O)c1nccs1`, the result in test [18] was inactive.
In the case of `O=C(c1ccccc1)c1ccccc1O`, the outcome in test [19] and in test [20] was inactive.
On to `Cc1ccnc(N)c1`, for which, in [18], the molecule was classed as inactive.
On to `CCCCCCCCCCCCCCCCCC[N+](C)(C)C`, for which the AC50 is 5 µM (active) in [1]; 1.27 µM (active) in [2]; 6.29 µM (active) in test [3]; 1.89 µM (active) in test [4]; 3.46 µM (active) in test [5]; 15.7 µM (active) in test [18]. Moreover, the AC50 in test [6] is 1.36 µM (active); in [7] it was 5 µM (active); in test [8], 3.8 µM (active); in test [9], 1.68 µM (active); in test [10], 664 nM (active); in test [11], 5 µM (active). For the same molecule, the AC50 was 7.62 µM (active) in test [12]; 1.31 µM (active) in [13]; 7.66 µM (active) in [14]; 9.19 µM (active) in test [15]; 3.16 µM (active) in [16]; 8.34 µM (active) in [17].
Regarding `Nc1ccc(S(=O)(=O)Nc2cnc3ccccc3n2)cc1`, the call in test [19] and in [20] was inactive.
As for `O=C(C(=O)c1ccccc1)c1ccccc1`, the outcome in test [1], in test [2], in [3], in test [4], in test [5] and in test [6] was inactive. Also, the outcome in [7], in test [8], in test [9], in [10], in test [11] and in [12] was inactive. For the same molecule, the outcome in [14], in test [15], in test [16] and in [17] was inactive. The AC50 in test [13] was 0.194 µM (active).
In the case of `O=C(CC(C(=O)OC1CCCCC1)S(=O)(=O)O)OC1CCCCC1` (configuration not stated), the result in [19] and in test [20] was inactive.
For `C/C=C(\C)C(=O)OCC/C=C\CC`, in test [18], the call was inactive.
